# Records with an inconclusive call do not appear. Activity calls are given as the source filed them. The calls were made as follows: active = hit-call score of the fitted dose curve at least 0.9, where 1 is the maximum; inconclusive = response in the unintended direction; inactive = score below 0.9.
# Legend:
# Adra2b (gene 24174) = Adra2b (gene 24174) (UniProt P19328); test: NVS_GPCR_rmAdra2B: NovaScreen (NVS) G Protein-Coupled Receptor Assay for hybird cells Adrenergic, Alpha 2B Receptor (Adra2B) (AID 2283306)
# In short: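 Compounds screened first at 25 uM in duplicate, with actives followed up in concentration-response; specific radioligand displacement from hybrid neuroglioma/blastoma cell membrane preparations measured by filter scintillation counting after 1 h, normalized to DMSO.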
# [1] = biological target: rat Neurokinin-1 Receptor (NK1), Tacr1 (gene 24807) (UniProt P14600); test: NVS_GPCR_rNK1: NovaScreen (NVS) G Protein-Coupled Receptor Assay for rat Neurokinin-1 Receptor (NK1) (AID 2283309)
# In short: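 Competitive radioligand binding to NK1 in rat submaxillary membranes, 1 h incubation, filtration and scintillation read-out. Compounds first screened at 25 uM in duplicate, then concentration-response for actives; signal loss relative to DMSO.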
# [2] = biological target: rat Neurokinin-3 Receptor (NK3), Tacr3 (gene 24808) (UniProt P16177); test: NVS_GPCR_rNK3: NovaScreen (NVS) G Protein-Coupled Receptor Assay for rat Neurokinin-3 Receptor (NK3) (AID 2283310)
# In short: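 Filter-based radioligand displacement on rat cortex membrane preparations, read by scintillation 2 h post-dose. Chemicals first tested in duplicate at 25 uM; actives followed up in concentration series with a 50 uM maximum.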
# [3] = biological target: rat Opioid Receptor, Non-selective Sodium (Na+) Binding, Oprm1 (gene 25601) (UniProt P33535); test: NVS_GPCR_rOpiate_NonSelectiveNa: NovaScreen (NVS) G Protein-Coupled Receptor Assay for rat Opioid Receptor, Non-selective Sodium (Na+) Binding (AID 2283311)
# In short: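 Filtration radioligand binding on rat forebrain membrane preparations, read 1.5 h after dosing. Single-concentration 25 µM primary screen in duplicate, followed by singleton concentration series to 50 µM max for actives; DMSO baseline.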
# [4] = biological target: rat Neonicotinoid receptor (NNR), Chrna7 (gene 25302) (UniProt Q05941); test: NVS_LGIC_rNNR_BungSens: NovaScreen (NVS) Ligand-Gated Ion Channel Assay for rat Neonicotinoid receptor (NNR) (AID 2283315)
# In short: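 Rat cortical membrane preparation incubated 2.5 h with tritiated or iodinated radioligand and test chemical. Bound radioactivity was filtered and counted by scintillation, and displacement was analysed against DMSO.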
# [5] = system: rat Adrenergic, Alpha 1B Receptor (Adra1B), gene 24173; test: NVS_GPCR_rAdra1B: NovaScreen (NVS) G Protein-Coupled Receptor Assay for rat Adrenergic, Alpha 1B Receptor (Adra1B) (AID 2283297)
# In short: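 Filter-binding radioligand competition on membranes from rat liver, read after 1 h by scintillation counting. Single-concentration duplicate screen at 25 uM, followed by concentration-response on actives, normalised to DMSO.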
# [6] = biological target: rat Adrenergic Receptor, Beta (Adrb), Non-selective Binding, Adrb1 (gene 24925) (UniProt P18090); test: NVS_GPCR_rAdrb_NonSelective: NovaScreen (NVS) G Protein-Coupled Receptor Assay for rat Adrenergic Receptor, Beta (Adrb), Non-selective Binding (AID 2283298)
# In short: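 Rat cortical membranes incubated 1 h with beta-adrenergic radioligand and test chemical; bound ligand measured by filtration and scintillation counting. Screen at 25 uM duplicate, then concentration series with 50 uM maximum; loss of signal versus DMSO.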
# [7] = biological target: rat Adrenergic Receptor, Alpha 2 (Adra2), Non-selective Binding, Adra2a (gene 25083) (UniProt P22909); test: NVS_GPCR_rAdra2_NonSelective: NovaScreen (NVS) G Protein-Coupled Receptor Assay for rat Adrenergic Receptor, Alpha 2 (Adra2), Non-selective Binding (AID 2283299)
# In short: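 Filter-based scintillation counting of radioligand binding to rat cortical membrane receptors, measured 1.25 hours post-dosing; loss of signal versus DMSO indicates displacement. Initial single-concentration duplicate at 25 uM, then concentration series.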
# [8] = biological target: rat Somatostatin Receptor (SST), Sstr1 (gene 25033) (UniProt P28646); test: NVS_GPCR_rSST: NovaScreen (NVS) G Protein-Coupled Receptor Assay for rat Somatostatin Receptor (SST) (AID 2283314)
# In short: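 Single-concentration duplicate screen (25 uM), then concentration-response up to 50 uM for chemicals passing a threshold such as 30% inhibition. Membranes came from rat forebrain. Binding was measured 1 h post-dose by filter radiodetection and scintillation, relative to DMSO.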
# [9] = biological target: rat Gamma-Aminobutyric Acid Type B Receptor (GABBR), Gabbr1 (gene 81657) (UniProt Q9Z0U4); test: NVS_GPCR_rGABBR: NovaScreen (NVS) G Protein-Coupled Receptor Assay for rat Gamma-Aminobutyric Acid Type B Receptor (GABBR) (AID 2283301)
# In short: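 Rat cortical membrane preparation, competitive radioligand binding for 1 h with filtration and scintillation readout. Actives from duplicate single-point 25 uM screening proceeded to concentration series with 50 uM top concentration.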
# Sequence of rat Somatostatin Receptor (SST), Sstr1 (gene 25033) (P28646 whole entry, looked up): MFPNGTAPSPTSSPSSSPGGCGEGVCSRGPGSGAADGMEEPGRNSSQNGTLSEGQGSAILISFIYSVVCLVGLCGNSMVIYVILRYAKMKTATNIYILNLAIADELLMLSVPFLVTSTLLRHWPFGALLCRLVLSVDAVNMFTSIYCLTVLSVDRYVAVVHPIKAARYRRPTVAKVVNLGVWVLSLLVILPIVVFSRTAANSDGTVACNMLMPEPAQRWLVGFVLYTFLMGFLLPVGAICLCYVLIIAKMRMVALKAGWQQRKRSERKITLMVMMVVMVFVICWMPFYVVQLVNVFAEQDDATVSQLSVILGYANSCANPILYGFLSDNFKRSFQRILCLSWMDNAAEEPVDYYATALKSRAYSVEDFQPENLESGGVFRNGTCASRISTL
# Sequence of Adra2b (gene 24174) (P19328 whole entry, looked up): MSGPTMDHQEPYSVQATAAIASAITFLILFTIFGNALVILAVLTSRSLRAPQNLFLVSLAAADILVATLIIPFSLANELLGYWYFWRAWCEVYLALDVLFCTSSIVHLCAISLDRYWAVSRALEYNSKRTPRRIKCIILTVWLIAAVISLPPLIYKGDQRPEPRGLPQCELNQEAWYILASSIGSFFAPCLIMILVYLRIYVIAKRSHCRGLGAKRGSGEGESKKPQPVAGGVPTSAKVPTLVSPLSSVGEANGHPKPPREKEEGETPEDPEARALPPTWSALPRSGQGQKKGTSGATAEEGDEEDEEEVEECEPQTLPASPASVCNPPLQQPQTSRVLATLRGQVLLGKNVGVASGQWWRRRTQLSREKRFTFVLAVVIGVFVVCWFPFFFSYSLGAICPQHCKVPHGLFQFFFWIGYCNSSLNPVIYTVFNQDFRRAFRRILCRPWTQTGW
# Sequence of rat Adrenergic Receptor, Beta (Adrb), Non-selective Binding, Adrb1 (gene 24925) (P18090 whole entry, looked up): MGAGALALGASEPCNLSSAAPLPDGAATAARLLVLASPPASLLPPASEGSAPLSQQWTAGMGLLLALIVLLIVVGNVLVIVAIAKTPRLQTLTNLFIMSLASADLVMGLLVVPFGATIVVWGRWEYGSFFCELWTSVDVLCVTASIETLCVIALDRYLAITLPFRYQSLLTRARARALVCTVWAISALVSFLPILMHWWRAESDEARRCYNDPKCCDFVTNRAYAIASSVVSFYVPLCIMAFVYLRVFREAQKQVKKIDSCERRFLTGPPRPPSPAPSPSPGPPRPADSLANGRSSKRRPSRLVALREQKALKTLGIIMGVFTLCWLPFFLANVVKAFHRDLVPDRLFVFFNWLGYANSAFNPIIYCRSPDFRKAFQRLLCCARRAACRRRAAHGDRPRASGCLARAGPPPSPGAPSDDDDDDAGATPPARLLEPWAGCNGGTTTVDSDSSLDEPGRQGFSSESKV
# Sequence of rat Opioid Receptor, Non-selective Sodium (Na+) Binding, Oprm1 (gene 25601) (P33535 whole entry, looked up): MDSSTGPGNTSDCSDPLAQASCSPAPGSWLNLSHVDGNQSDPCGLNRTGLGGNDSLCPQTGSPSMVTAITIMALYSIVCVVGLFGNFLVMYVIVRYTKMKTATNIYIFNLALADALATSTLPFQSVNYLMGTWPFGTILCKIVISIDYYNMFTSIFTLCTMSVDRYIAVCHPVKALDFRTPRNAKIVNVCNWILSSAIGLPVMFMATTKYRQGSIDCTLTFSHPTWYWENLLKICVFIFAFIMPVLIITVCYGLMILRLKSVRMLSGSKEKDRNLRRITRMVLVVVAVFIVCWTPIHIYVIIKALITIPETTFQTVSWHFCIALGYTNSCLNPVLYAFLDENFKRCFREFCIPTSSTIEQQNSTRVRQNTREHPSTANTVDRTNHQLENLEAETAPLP
# Sequence of rat Neurokinin-3 Receptor (NK3), Tacr3 (gene 24808) (P16177 whole entry, looked up): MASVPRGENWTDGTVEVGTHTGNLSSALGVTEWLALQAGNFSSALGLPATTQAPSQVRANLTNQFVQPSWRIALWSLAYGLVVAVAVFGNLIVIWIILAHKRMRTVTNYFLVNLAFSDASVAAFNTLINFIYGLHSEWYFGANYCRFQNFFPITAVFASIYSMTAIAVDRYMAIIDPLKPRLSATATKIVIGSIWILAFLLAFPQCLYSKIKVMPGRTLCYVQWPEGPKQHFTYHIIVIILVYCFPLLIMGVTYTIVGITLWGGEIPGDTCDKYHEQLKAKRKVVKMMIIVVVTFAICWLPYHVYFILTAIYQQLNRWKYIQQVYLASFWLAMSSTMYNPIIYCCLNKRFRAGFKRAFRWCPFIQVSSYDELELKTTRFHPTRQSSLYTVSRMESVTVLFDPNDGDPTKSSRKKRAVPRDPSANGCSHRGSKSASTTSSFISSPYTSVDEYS
# Sequence of rat Adrenergic Receptor, Alpha 2 (Adra2), Non-selective Binding, Adra2a (gene 25083) (P22909 whole entry, looked up): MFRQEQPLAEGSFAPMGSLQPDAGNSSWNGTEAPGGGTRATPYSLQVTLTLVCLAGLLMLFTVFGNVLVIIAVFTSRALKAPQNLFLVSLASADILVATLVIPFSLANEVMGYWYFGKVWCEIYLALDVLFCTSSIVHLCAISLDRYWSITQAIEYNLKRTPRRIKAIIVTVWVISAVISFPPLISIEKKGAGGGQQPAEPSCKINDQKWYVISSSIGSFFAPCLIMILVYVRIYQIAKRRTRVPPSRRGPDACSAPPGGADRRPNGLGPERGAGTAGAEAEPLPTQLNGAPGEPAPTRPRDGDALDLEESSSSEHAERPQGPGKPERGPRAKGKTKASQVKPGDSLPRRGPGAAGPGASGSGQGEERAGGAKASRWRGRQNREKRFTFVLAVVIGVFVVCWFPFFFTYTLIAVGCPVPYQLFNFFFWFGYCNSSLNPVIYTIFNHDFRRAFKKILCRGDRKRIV
# Sequence of rat Neonicotinoid receptor (NNR), Chrna7 (gene 25302) (Q05941 whole entry, looked up): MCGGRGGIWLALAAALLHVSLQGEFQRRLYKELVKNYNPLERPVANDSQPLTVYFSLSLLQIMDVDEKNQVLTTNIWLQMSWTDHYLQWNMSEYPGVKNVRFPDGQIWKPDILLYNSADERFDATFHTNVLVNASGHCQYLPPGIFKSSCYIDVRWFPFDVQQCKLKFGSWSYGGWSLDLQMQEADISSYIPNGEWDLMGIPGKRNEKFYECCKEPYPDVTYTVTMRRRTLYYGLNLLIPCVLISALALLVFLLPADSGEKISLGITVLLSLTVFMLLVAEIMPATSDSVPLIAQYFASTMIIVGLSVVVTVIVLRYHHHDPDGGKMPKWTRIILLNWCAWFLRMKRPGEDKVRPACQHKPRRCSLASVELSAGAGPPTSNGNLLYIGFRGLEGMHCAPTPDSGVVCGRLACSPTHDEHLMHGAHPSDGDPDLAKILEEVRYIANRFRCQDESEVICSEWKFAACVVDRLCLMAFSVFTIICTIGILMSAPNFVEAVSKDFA
# Sequence of rat Neurokinin-1 Receptor (NK1), Tacr1 (gene 24807) (P14600 whole entry, looked up): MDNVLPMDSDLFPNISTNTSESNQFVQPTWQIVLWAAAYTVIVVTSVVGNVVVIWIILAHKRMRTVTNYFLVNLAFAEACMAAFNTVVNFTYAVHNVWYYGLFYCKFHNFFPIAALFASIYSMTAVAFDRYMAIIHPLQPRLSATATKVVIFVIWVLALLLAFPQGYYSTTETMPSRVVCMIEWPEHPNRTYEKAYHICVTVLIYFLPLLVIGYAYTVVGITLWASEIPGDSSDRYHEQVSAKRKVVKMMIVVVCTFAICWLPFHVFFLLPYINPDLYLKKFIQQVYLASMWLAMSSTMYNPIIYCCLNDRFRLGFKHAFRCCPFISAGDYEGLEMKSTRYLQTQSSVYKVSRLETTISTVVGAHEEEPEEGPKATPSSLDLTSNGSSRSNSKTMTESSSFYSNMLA
# Sequence of rat Gamma-Aminobutyric Acid Type B Receptor (GABBR), Gabbr1 (gene 81657) (Q9Z0U4 whole entry, looked up): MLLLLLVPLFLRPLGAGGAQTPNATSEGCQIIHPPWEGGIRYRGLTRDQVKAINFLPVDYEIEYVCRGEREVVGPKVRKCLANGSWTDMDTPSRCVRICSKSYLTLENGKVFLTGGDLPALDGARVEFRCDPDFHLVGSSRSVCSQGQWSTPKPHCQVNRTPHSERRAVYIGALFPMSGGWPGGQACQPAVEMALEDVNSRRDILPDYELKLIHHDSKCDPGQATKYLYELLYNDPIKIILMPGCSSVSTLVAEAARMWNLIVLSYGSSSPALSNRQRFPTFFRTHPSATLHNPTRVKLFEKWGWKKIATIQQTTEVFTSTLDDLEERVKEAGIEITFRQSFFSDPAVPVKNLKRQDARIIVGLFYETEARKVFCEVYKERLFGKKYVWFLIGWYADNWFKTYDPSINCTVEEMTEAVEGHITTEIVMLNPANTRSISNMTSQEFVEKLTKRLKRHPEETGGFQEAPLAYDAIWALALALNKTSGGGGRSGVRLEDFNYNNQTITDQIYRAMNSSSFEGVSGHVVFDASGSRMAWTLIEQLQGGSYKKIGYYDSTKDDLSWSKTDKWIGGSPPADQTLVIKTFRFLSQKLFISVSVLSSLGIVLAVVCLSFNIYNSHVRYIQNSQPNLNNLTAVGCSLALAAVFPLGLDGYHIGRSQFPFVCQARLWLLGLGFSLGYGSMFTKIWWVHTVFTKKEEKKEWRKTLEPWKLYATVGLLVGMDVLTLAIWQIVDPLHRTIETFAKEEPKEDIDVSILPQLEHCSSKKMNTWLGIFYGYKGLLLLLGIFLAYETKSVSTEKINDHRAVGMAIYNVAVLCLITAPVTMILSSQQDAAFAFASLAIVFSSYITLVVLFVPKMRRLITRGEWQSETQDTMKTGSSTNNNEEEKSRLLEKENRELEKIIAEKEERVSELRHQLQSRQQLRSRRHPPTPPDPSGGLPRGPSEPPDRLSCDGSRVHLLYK
compound,measurement,setting,value
COc1ccc(-n2nc(C(F)F)cc2-c2ccc(S(C)=O)cc2)cc1 (centres undefined),outcome,Adra2b (gene 24174),inactive
same,AC50,[1],25 µM (active)
same,outcome,[2],inactive
same,outcome,[3],inactive
same,outcome,[4],inactive
CCCN(C1CCN(C(=O)C2CCNCC2)CC1)[C@@H]1CCc2ccc(OC)cc2C1,AC50,[5],12.8 µM (active)
same,AC50,[6],18.3 µM (active)
same,AC50,Adra2b (gene 24174),7.66 µM (active)
same,outcome,[1],inactive
CC(=O)OCCC(C)C,outcome,[7],inactive
Cn1cnc([N+](=O)[O-])c1Sc1ncnc2nc[nH]c12,outcome,[5],inactive
O=C(O)CCN(C1(C(=O)NO)CCCC1)S(=O)(=O)c1ccc(Oc2ccc(F)cc2)cc1,outcome,Adra2b (gene 24174),inactive
same,outcome,[8],inactive
O=C(NS(=O)(=O)/C=C/c1ccccc1)c1ccc(F)cc1Cl,outcome,[4],inactive
Cn1c(=O)cc(Oc2ccc(F)cc2F)c2cnc(NCC(C)(C)O)nc21,AC50,[1],20.3 µM (active)
CCOC(=O)CC(CC(=O)OCC)(OC(C)=O)C(=O)OCC,outcome,[1],inactive
same,outcome,[2],inactive
same,outcome,[4],inactive
CCOC(=O)COc1ccc2c(c1)CC(NCC(O)c1cccc(Cl)c1)CC2 (centres undefined),AC50,Adra2b (gene 24174),11.2 µM (active)
CCCCCCCCCCCCCCCO,outcome,[5],inactive
same,outcome,[3],inactive
CCN(C(=O)c1cc(C)cc(OC[C@H](C)Nc2ccncc2)c1)C(C)C,AC50,[7],4.14 µM (active)
same,AC50,Adra2b (gene 24174),8.19 µM (active)
CCCCC(CC)COC(=O)CCCCCCCCC(=O)OCC(CC)CCCC (centres undefined),outcome,[1],inactive
Cc1ccc(O)cc1,outcome,[6],inactive
CCOc1cccc(-n2cc(C(=O)N3CCN(c4cc(C(=O)O)c5ccccc5c4)CC3)nc2-c2ccc(C)cc2)c1,AC50,[1],14.8 µM (active)
same,AC50,[2],8.81 µM (active)
CNS(=O)(=O)c1cc(C(=O)N2CCC(CCN3C4CCC3CC(n3c(C)nc5ccccc53)C4)(c3cccc(F)c3)CC2)c(Cl)cc1F (centres undefined),AC50,[5],2.1 µM (active)
same,AC50,Adra2b (gene 24174),7.6 µM (active)
same,AC50,[1],25 µM (active)
same,AC50,[2],5.41 µM (active)
same,AC50,[3],16.1 µM (active)
same,outcome,[8],inactive
same,AC50,[4],26.3 µM (active)
CCC(C)(C)C(=O)O[C@H]1C[C@@H](C)C=C2C=C[C@H](C)[C@H](CC[C@@H]3C[C@@H](O)CC(=O)O3)[C@H]21,outcome,[7],inactive
CC(C)CCO,outcome,[4],inactive
CCc1cc(SCc2sc(-c3ccc(C(F)(F)F)cc3)nc2CN2CCN(c3ccc(OC)cc3)CC2)ccc1OCC(=O)O,outcome,[5],inactive
same,outcome,[9],inactive
same,outcome,[8],inactive
Cc1[nH]cnc1C[C@H]1CCc2c(C)c3ccccc3n2C1=O,AC50,[5],11.9 µM (active)
same,AC50,[6],4.78 µM (active)
same,AC50,Adra2b (gene 24174),3.68 µM (active)
same,outcome,[1],inactive
same,outcome,[4],inactive

# — PubChem BioAssay (EPA / NIEHS)
